Experimental findings from PubChem BioAssay (NCATS) are described below.

Assay [1] has as its target Cellular tumor antigen p53 (Homo sapiens) (UniProt P04637). Put plainly: Primary qHTS for small molecule compounds that upregulate eGFP-tagged delta133p53alpha (in N-terminal) cells. (AID 2060322). Further: nearly all actives have a fitted effect of over 75% in size. Further: potency means the concentration at half of the fitted maximal effect.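 On activation: cells pre-induced with doxycycline then dosed without doxycycline; series mostly up to about 56 µM; 0% = DMSO vehicle and 100% = reference activator.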 Particulars: NCI-H358 eGFP-delta133p53alpha fluorescence, 24 h; activation: active compounds read high. The method in brief:
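NCI-H358 cells pre-induced 24 h with 10 ng/ml doxycycline for eGFP-delta133p53alpha, plated dox-free and exposed 24 h at 37C to titrated compounds. Fixed, Hoechst-stained; gated GFP peak intensity by laser scanning cytometry, normalized to DMSO (0%) and 57.5 uM 5-azacytidine (100%).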
In general terms: qHTS replaces the single test concentration by a dilution series.

Assay [2] concerns the target Aldehyde dehydrogenase, mitochondrial (Homo sapiens) (UniProt P05091). Put plainly: qHTS for Inhibitors of the Aldehyde Dehydrogenase Family (ALDH2) Primary screen (AID 2061308).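 Further: plate controls were vehicle for no effect and reference inhibitor for full effect; nearly all actives have a fitted effect of over 55% in size.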
The target of assay [3] is Retinaldehyde dehydrogenase 3 (Homo sapiens) (UniProt P47895). Put plainly: qHTS for Inhibitors of the Aldehyde Dehydrogenase Family (ALDH1A3) Primary screen (AID 2061315).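 Further: plate controls were DMSO vehicle for no effect and reference inhibitor for full effect.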
Assay [4] in a line: BET inhibitor-based combinations targeting novel dependencies in MECOM-rearranged (r) AML: SET-2 cell line (AID 2202231). Further: nearly all actives have a fitted effect of over 35% in size. Further: potency means the concentration at half of the fitted maximal effect.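 On viability: plate controls were DMSO treated cells for no effect and wells without cells for full effect.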 Conditions: SET-2 AML cells viability, CellTiter-Glo luminescence, 48 h; viability: active compounds read low, concentration not given here. The method in brief: (§1)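 Viability of cells (500 per well) is scored by luminescent CellTiter-Glo at 48 hr post-dosing. Eleven-point titrations are normalized to DMSO and empty controls and reduced to AUC values.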
(In general: In ATP-based viability assays light output follows the ATP content of the culture.)

Assay [5] can be described thus: BET inhibitor-based combinations targeting novel dependencies in MECOM-rearranged (r) AML: OCI-AML3 cell line (AID 2202232). Further: nearly all actives have a fitted effect of over 35% in size. Further: potency means the concentration at half of the fitted maximal effect. Conditions: Potency: OCI-AML3 viability. In short, it runs like this:
as §1

Assay [6] is described as follows: BET inhibitor-based combinations targeting novel dependencies in MECOM-rearranged (r) AML: MV-4-11 cell line (AID 2202233). Further: nearly all actives have a fitted effect of over 45% in size. Further: potency means the concentration at half of the fitted maximal effect. The method in brief:
(§2)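 Using pin-tool transfer, drugs were added in 11 doses to cells (500/well), incubated 48 hr, and assessed with CellTiter-Glo. Z-AUC is a mean-centring transformation applied separately to each screened line.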

The nature of assay [7]: BET inhibitor-based combinations targeting novel dependencies in MECOM-rearranged (r) AML: HNT-34 cell line (AID 2202234). Further: nearly all actives have a fitted effect of over 35% in size. Further: potency means the concentration at half of the fitted maximal effect. The method in brief: as §2
The nature of assay [8]: BET inhibitor-based combinations targeting novel dependencies in MECOM-rearranged (r) AML: UCSD-AML1 cell line (AID 2202235). Further: nearly all actives have a fitted effect of over 40% in size. Further: potency means the concentration at half of the fitted maximal effect. In short, it runs like this: as §2
A short description of assay [9]: BET inhibitor-based combinations targeting novel dependencies in MECOM-rearranged (r) AML: AML-191 cell line (AID 2202236; further: nearly all actives have a fitted effect of over 35% in size; further: potency means the concentration at half of the fitted maximal effect). In short, it runs like this: as §1
Assay [10] in a line: BET inhibitor-based combinations targeting novel dependencies in MECOM-rearranged (r) AML: AML-194 cell line (AID 2202237; further: nearly all actives have a fitted effect of over 40% in size; further: potency means the concentration at half of the fitted maximal effect). The method in brief: as §1

Structures are written as SMILES. Where “and” joins values, the source holds several entries; their conditions need not be identical. Equal values may be shown once. Inconclusive results are not listed. Values without a mark were called inactive. Calls of active or inactive are those of the source. The call rests on the fitted dose curve; in most records, active means well fitted curve in the direction sought with a large enough effect; inconclusive means small, poorly fitted or top-dose-only effect, or another doubt; inactive means no such curve, though single readings can be large; an effect the other way counts as inactive or inconclusive.

Sequence of Cellular tumor antigen p53 (Homo sapiens) (P04637 whole entry, looked up): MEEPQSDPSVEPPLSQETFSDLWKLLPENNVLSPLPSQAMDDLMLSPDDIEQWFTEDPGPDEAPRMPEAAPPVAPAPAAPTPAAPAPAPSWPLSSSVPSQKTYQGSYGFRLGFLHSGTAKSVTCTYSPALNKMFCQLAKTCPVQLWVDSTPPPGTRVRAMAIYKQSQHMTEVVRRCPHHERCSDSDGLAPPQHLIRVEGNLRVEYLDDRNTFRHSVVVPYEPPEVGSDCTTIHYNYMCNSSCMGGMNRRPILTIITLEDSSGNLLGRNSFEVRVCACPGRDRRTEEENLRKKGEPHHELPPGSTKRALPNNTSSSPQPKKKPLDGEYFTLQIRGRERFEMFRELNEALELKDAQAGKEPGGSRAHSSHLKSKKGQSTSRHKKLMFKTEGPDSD

As for `CCCOc1ccc(CCc2nc3cc(-c4c(C)noc4C)ccc3n2CCN2CCOCC2)cc1`, in assay [1], the activation was -35.8%. Besides, the Potency result in assay [2] and in assay [3] was “inactive” throughout. Moreover, the Potency in assay [4] was 20900 nM (active); in assay [5], 16600 nM (active); in assay [6], 18600 nM (active); in assay [7], 14800 nM (active).
`CCCC(=O)NCCc1csc(-c2ccc(Cl)cc2)n1`: in [1], the activation was 1%. In addition, the Potency entry in assay [2] and in assay [3] was “inactive” throughout.
Consider `CC1(C)CCC2(C(=O)OC3OC(COC4OC(CO)C(O)C(O)C4O)C(O)C(O)C3O)CCC3(C)C(=CCC4C5(C)CCC(O)C(C)(C(=O)O)C5CCC43C)C2C1O` (stereo not given), for which, in assay [1], the activation is 5.34%. Also, the Potency result in assay [2] and in assay [3] was “inactive” each time.
For the molecule `CO[C@H]1C[C@@H]2CC[C@@H](C)[C@@](O)(O2)C(=O)C(=O)N2CCCC[C@H]2C(=O)O[C@H]([C@H](C)C[C@@H]2CC[C@@H](OP(C)(C)=O)[C@H](OC)C2)CC(=O)[C@H](C)/C=C(\C)[C@@H](O)[C@@H](OC)C(=O)[C@H](C)C[C@H](C)/C=C/C=C/C=C/1C`, the activation in assay [1] was 3%. Moreover, the Potency result in assay [2] and in assay [3] was “inactive” throughout. Moreover, the Potency in assay [4] was 23500 nM (active); in assay [5], 23500 nM (active); in assay [6], 14800 nM (active); in assay [7], 1480 nM (active); in [8] it was 3.3 nM (active).
`Cc1cc(O)c(-c2ccc([C@@H](C)CN(C)C)cc2)c2c1[nH]c(=O)c1sccc12`: the Potency in assay [1] was 0.301 µM (active); in assay [4], 148 nM (active); in [5], 132 nM (active); in assay [6], 83.3 nM (active); in assay [7], 148 nM (active); in [8], 93.4 nM (active). In addition, in assay [9], the Potency is 118 nM (active). The Potency entry in assay [2] and in assay [3] was “inactive” in each case.
`CC(C)c1cnn2c(NCc3ccccc3)cc(N[C@@H](CO)[C@H](O)CO)nc12`: the Potency in assay [1] was 544 nM (active) and 1.51 µM (active); in assay [4], 296 nM (active); in assay [5] it was 468 nM (active); in assay [6] it was 372 nM (active); in assay [7] it was 296 nM (active); in [8] it was 372 nM (active). The Potency in assay [9] is 296 nM (active); in assay [10], 372 nM (active). The Potency result in [2] and in [3] was “inactive” each time.
For `CCN1CCN(Cc2ccc(NC(=O)c3ccc(C)c(NC(=O)c4cncc(-c5cccs5)c4)c3)cc2C(F)(F)F)CC1`, the Potency in assay [1] was 26.9 µM (active); in assay [4], 5900 nM (active); in [5] it was 4170 nM (active); in assay [6], 118 nM (active); in [7], 14.8 nM (active); in assay [8] it was 1050 nM (active). The Potency in assay [9] was 1050 nM (active); in assay [10] it was 1180 nM (active). The Potency result in assay [2] and in assay [3] was “inactive” throughout.
Regarding `Cc1cnc(Nc2ccc(OCCN3CCCC3)cc2)nc1Nc1cccc(S(=O)(=O)NC(C)(C)C)c1`, the activation in assay [1] is 27.2% and -7.14% and 27.9%. The Potency result in assay [2] and in assay [3] was “inactive” each time. The Potency in [4] is 4680 nM (active); in [5], 2630 nM (active); in assay [6], 742 nM (active); in assay [7] it was 1660 nM (active); in [8], 2350 nM (active); in assay [9], 3320 nM (active). For the same molecule, in assay [10], the Potency was 5250 nM (active).
On to `CCN(c1cc(C#CCN2CCOCC2)cc(C(=O)NCc2c(C)cc(C)[nH]c2=O)c1C)C1CCC(N(C)CCOC)CC1` (stereo not given), for which the activation in [1] is -11.7%. For the same molecule, the Potency result in assay [2], in [3], in assay [5], in assay [6], in assay [7] and in assay [8] was “inactive” in each case. Further, the Potency entry in [9] and in [10] was “inactive” each time. Further, the viability in assay [4] is 113%.
Take `CCNC(=O)Nc1ncc(-c2cc(-c3c(C)cc(OC)cc3C)nc(-c3cnccn3)n2)s1`: in assay [1], the activation was -5.36%. In addition, the Potency result in assay [2], in assay [3], in assay [5], in [6], in [7] and in assay [8] was “inactive” throughout. The Potency entry in assay [9] and in assay [10] was “inactive” in each case. Moreover, the viability in assay [4] is 114%.
Take `CS(=O)(=O)N1CCC(NC(=O)c2[nH]ncc2NC(=O)c2c(Cl)cccc2Cl)CC1`: the Potency in assay [1] was 3.01 µM (active); in assay [4] it was 2350 nM (active); in assay [5], 1480 nM (active); in assay [6], 590 nM (active); in [7], 2090 nM (active); in assay [8], 1480 nM (active). The results for the Potency in assay [9] and in assay [10] were 1180 nM (active) and 1860 nM (active), respectively. Besides, the Potency entry in [2] and in assay [3] was “inactive” in each case.
Regarding `Cc1nc([C@](C)(O)CO)sc1-c1cnc(N)c(O[C@H](C)c2cc(F)ccc2-n2nccn2)c1`, in assay [1], the activation is -10.7%. Also, the Potency result in [2] and in assay [3] was “inactive” in each case. The Potency in assay [4] is 10500 nM (active); in assay [5], 742 nM (active); in assay [6] it was 6610 nM (active); in assay [7], 11800 nM (active); in assay [8] it was 1320 nM (active); in assay [9], 833 nM (active). For the same molecule, the Potency in assay [10] was 1180 nM (active).
On to `Nc1cccc(-c2cc3c(Oc4cccc(O)c4)ncnc3[nH]2)c1`, for which the activation in assay [1] is -3.57%. Besides, the Potency result in assay [2] and in assay [3] was “inactive” in each case. For the same molecule, the Potency is 20900 nM (active) in assay [4]; 13200 nM (active) in assay [5]; 2950 nM (active) in [6]; 468 nM (active) in [7]; 8330 nM (active) in [8]; 3320 nM (active) in assay [9]. Moreover, the Potency in assay [10] was 5900 nM (active).
As to `CCOc1cc(C(=O)N2CCC(N3CCN(C)CC3)CC2)ccc1Nc1ncc2c(n1)N(C1CCCC1)c1ccccc1C(=O)N2C`, the Potency was 30.1 µM (active) in [1]; 14800 nM (active) in assay [4]; 3320 nM (active) in [5]; 1660 nM (active) in [6]; 13200 nM (active) in assay [7]; 5250 nM (active) in assay [8]. In addition, the results for the Potency in assay [9] and in assay [10] were 11800 nM (active) and 8330 nM (active), respectively. Also, the Potency result in assay [2] and in assay [3] was “inactive” throughout.
With `COc1cc2ncnc(Nc3ccc(F)c(Cl)c3)c2cc1NC(=O)/C=C/CN1CCCCC1`, the Potency was 9.53 µM (active) in assay [1]; 8330 nM (active) in assay [4]; 5900 nM (active) in assay [5]; 2950 nM (active) in assay [6]; 3720 nM (active) in assay [7]; 8330 nM (active) in assay [8]. The Potency in assay [9] is 7420 nM (active); in [10], 8330 nM (active). Further, the Potency entry in [2] and in [3] was “inactive” each time.
For `OCCCNc1cc(-c2ccnc(Nc3cccc(Cl)c3)n2)ccn1`, the Potency was 172 nM (active) and 301 nM (active) in assay [1]; 132 nM (active) in assay [4]; 118 nM (active) in assay [5]; 132 nM (active) in assay [6]; 132 nM (active) in assay [7]; 83.3 nM (active) in [8]. For the same molecule, the Potency in assay [9] was 93.4 nM (active); in assay [10], 332 nM (active). In addition, the Potency entry in [2] and in [3] was “inactive” throughout.

What is called viability is a read-out of living cells in per cent, often relative to untreated cells.
